In all, about 96,000 compounds went through this assay and about 1,200 (1.2%) were called active. Rule as the data show it: active = activation fold above about 2; inactive = the rest. What follows is part of a selection rich in actives, with near analogues and random picks from the rest.

Alkaline phosphatase, placental type (Homo sapiens), sequence (P05187 whole entry, looked up): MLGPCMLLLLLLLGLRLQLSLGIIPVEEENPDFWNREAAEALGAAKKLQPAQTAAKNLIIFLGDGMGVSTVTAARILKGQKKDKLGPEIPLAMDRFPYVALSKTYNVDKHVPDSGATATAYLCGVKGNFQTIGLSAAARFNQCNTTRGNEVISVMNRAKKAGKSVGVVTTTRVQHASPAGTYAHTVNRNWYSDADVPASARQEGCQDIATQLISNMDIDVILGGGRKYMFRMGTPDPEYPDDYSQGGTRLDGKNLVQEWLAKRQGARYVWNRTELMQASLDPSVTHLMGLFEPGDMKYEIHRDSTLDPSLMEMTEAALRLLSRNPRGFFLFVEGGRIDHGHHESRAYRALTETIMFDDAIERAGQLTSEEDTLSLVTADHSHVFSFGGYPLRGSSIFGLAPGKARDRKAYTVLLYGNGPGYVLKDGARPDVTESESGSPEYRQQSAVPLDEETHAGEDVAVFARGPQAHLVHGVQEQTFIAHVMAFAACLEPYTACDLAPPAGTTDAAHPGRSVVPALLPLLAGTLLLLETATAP

This test concerns the target Alkaline phosphatase, placental type (Homo sapiens) (UniProt P05187). In words: PLAP enzyme activators, biochemical, luminescence, HTS (AID 696). Conditions: purified PLAP enzyme, luminescent substrate read-out; at 20 µM; hits give high values.
On to `O=C(OCC(=O)c1cccs1)C1=COCCO1`, for which the activation fold is 0.9 (inactive).

As for `COc1ccc(CCNc2ncnc3nc[nH]c23)cc1OC`, the activation fold was 1.8 (inactive).

As for `Cc1cccc(N2C(=O)C3C(c4ccccc4)OC4(C(=O)c5ccccc5C4=O)C3C2=O)c1` (centres undefined), the activation fold is 1.2 (inactive).

For the compound `Cc1cc([N+](=O)[O-])ccc1NCc1cccc([N+](=O)[O-])c1`, the activation fold is 1 (inactive).

`Cc1cc(C(=O)OC(C)C(=O)Nc2cccc(S(=O)(=O)N3CCOCC3)c2)c(C)o1` (centres undefined): the activation fold was 1.7 (inactive).

For `CSc1nc(-c2ccco2)nn1C(=O)CCc1ccccc1`, the activation fold was 1.1 (inactive).

In the case of `CCc1ccccc1NC(=O)CSc1nnc([C@@H](NC(=O)OC(C)(C)C)C(C)C)o1`, the activation fold is 1.4 (inactive).

In the case of `CCOC(=O)c1[nH]c2ccc(OC)cc2c1NC(=O)N1CCOCC1`, the activation fold is 1.1 (inactive).

With `COc1ccc(COC(=O)c2n[nH]c3ccccc23)cc1F`, the activation fold was 1.4 (inactive).

`COc1cccc2c1OCC1COc3c(c(=O)n(C)c(=O)n3C)C21` (centres undefined): the activation fold was 1 (inactive).

`Cc1ccc(NC(=O)C(C)c2cccc(C(=O)c3ccccc3)c2)cc1` (centres undefined): the activation fold is 0.7 (inactive).

As for `CN1/C(=C\C(=O)c2oc3ccccc3c2N)C(C)(C)c2ccccc21`, the activation fold is 1 (inactive).

Consider `COc1ccc(C(=O)NC(=S)Nc2ccccc2N2CCN(S(C)(=O)=O)CC2)cc1OC`, for which the activation fold is 1 (inactive).

As to `COc1ccc(OC)c(NC(=O)CN2CCN(C(=O)c3ccco3)CC2)c1`, the activation fold was 1.2 (inactive).

Regarding `O=C(COc1ccc(Br)cc1F)NC1CCN(Cc2ccccc2)CC1`, the activation fold was 1.7 (inactive).

With `Oc1c(C(c2cccs2)N2CCN(c3ccc(F)cc3)CC2)sc2ncnn12` (centres undefined), the activation fold was 2 (active).

Turning to `Cc1ccc2[nH]c(=O)c(CN(CCCN(C)C)C(=O)Nc3cccc(Cl)c3)cc2c1`, the activation fold is 1.5 (inactive).

Consider `S=C(NCc1cccs1)Nc1ccc(Cl)cc1`, for which the activation fold was 0.9 (inactive).

As for `O=C(CN1C(=O)COc2ccccc21)Nc1ccc(F)cc1`, the activation fold is 2.5 (active).

With `Cc1ccccc1NC(=O)c1ccccc1NS(=O)(=O)c1cccc2cccnc12`, the activation fold was 1.3 (inactive).

Consider `CC(Oc1ccc2ccccc2c1)C(=O)NNC(=S)NC(=O)c1ccco1` (centres undefined), for which the activation fold was 2.6 (active).

Regarding `C1=C(CCNc2ncnc3c2cnn3-c2ccccc2)CCCC1`, the activation fold is 0.7 (inactive).

With `CN(C)Cc1ccccc1C1(O)c2ccccc2CSc2ccccc21` (centres undefined), the activation fold is 1.1 (inactive).

Regarding `CCC(O)CNc1nc(-n2nc(C)cc2C)nc2sc3c(c12)CC(C)(C)OC3` (centres undefined), the activation fold is 1 (inactive).

Turning to `O=C(OCN1C(=O)c2ccccc2C1=O)/C(=C\c1ccco1)NC(=O)c1ccccc1`, the activation fold is 1.1 (inactive).

On to `COc1ccc(C2CC(=O)n3c(nc4ccccc43)S2)cc1OC` (centres undefined), for which the activation fold was 1.1 (inactive).

Take `C=CCn1c(SCc2c(C)noc2C)nc2sc3c(c2c1=O)CCC(C)C3` (centres undefined): the activation fold was 1.4 (inactive).

For the compound `Cc1ccc(-c2cnc(NC(=O)CCC(=O)N(C)Cc3ccccc3)n2C)cc1`, the activation fold was 1.5 (inactive).

`COc1ccc(OCC(=O)NNC(=O)c2ccc(-c3ccccc3)cc2)cc1`: the activation fold is 1.5 (inactive).

With `O=C(CN1C(=O)COc2ccccc21)NCCN1CCc2ccccc2C1`, the activation fold is 1.3 (inactive).

On to `Cc1ccc(C(C(=O)NC2CCCC2)N(Cc2ccco2)C(=O)CCC(=O)Nc2ccccn2)cc1` (centres undefined), for which the activation fold is 1.7 (inactive).

Turning to `CCOc1cccc(-n2nnnc2-c2ccc(OC)cc2)c1`, the activation fold was 1.4 (inactive).

Consider `Cc1cccc(C)c1NC(=O)CSc1nnc(-c2ccccc2)n1Cc1ccc2c(c1)OCO2`, for which the activation fold is 1.4 (inactive).

`COc1cccc(N2C(=O)CC(N3CCN(S(=O)(=O)c4ccccc4)CC3)C2=O)c1` (centres undefined): the activation fold is 1.4 (inactive).

For the compound `COc1cc2c(cc1OC)C(C(=O)NCc1ccco1)C1c3ccccc3CCN1C2=O` (centres undefined), the activation fold was 1.2 (inactive).

For `Cn1c(=O)[nH]c(=O)c2c1nc(N(CCO)Cc1ccccc1)n2Cc1ccccc1Cl`, the activation fold is 0.8 (inactive).

In the case of `O=C(COc1ccccc1)Nc1nonc1NC(=O)COc1ccccc1`, the activation fold is 0.9 (inactive).

For `O=C(COC(=O)c1n[nH]c2ccccc12)NCc1ccccc1`, the activation fold is 2.2 (active).

As for `Cc1cccc(NC(=O)CSc2nnc(CCCCCNC(=O)OC(C)(C)C)o2)c1C`, the activation fold is 2.4 (active).

As to `O=C(c1cccnc1NCc1ccccc1)N1CCOCC1`, the activation fold was 0.9 (inactive).

Regarding `CCN(C(=O)CSc1ncn[nH]1)c1cccc2ccccc12`, the activation fold was 2.3 (active).

Regarding `CCOC(=O)C1=C(CNC2CCCCC2)NC(=O)NC1c1cc(C)ccc1C` (centres undefined), the activation fold is 1.1 (inactive).

Take `O=C(Nc1nnc(SCc2ccc(Cl)cc2Cl)s1)C1COc2ccccc2O1` (centres undefined): the activation fold was 1.1 (inactive).

In the case of `COc1ccc(C)cc1S(=O)(=O)NCCc1ccccc1`, the activation fold is 0.8 (inactive).

In the case of `COc1ccc(C(=O)c2c(C)oc3cc([N+](=O)[O-])c(O)c([N+](=O)[O-])c23)cc1`, the activation fold is 0.9 (inactive).

In the case of `Cn1c(SCC(=O)NC2CCCCC2)nnc1-c1cc2ccccc2o1`, the activation fold is 1.1 (inactive).

For the compound `N/C(=N\OC(=O)CCc1ccccc1)c1ccc(Cl)cc1`, the activation fold is 0.9 (inactive).

For `CCCCC(=O)N/N=C(\C)CC(=O)Nc1cc(Cl)ccc1OC`, the activation fold is 0.9 (inactive).

Consider `COc1ccc(C2N=C(N)N=C(N)N2c2ccccc2)cc1OC` (centres undefined), for which the activation fold is 2.5 (active).

Turning to `CC1CC(c2ccccc2)n2nc(NC(=O)c3cccs3)nc2N1` (centres undefined), the activation fold was 2.1 (active).

For `COc1ccc([N+](=O)[O-])cc1N(CC(O)Cn1nnc2ccccc21)S(=O)(=O)c1ccc(C)cc1` (centres undefined), the activation fold was 1.4 (inactive).

As to `CC(C)c1ccc(Nc2ncccc2C#N)cc1`, the activation fold was 0.9 (inactive).

As to `CCOc1ccc(Nc2nc(Cc3nnc(SCC(=O)c4ccc(C)cc4)o3)cs2)cc1`, the activation fold was 0.7 (inactive).

With `CCOc1ccc(C(CCc2ccccc2)NC(=O)c2ccc(OC)c(OC)c2)cc1OCC` (centres undefined), the activation fold was 2.2 (active).

As to `COc1cccc(OCc2cc(/C=N/NC(=O)c3nc(Cl)c(Cl)c(N)c3Cl)ccc2OC)c1`, the activation fold was 1.5 (inactive).

In the case of `NC(CSC12CC3CC(CC(C3)C1)C2)C(=O)O` (centres undefined), the activation fold was 2 (active).

Turning to `CC(=O)Nc1ccc(NC(=O)CSCc2cnn(-c3ccccc3)c2-n2cccc2)cc1`, the activation fold is 1.3 (inactive).

For the compound `Cc1cc(N2CCN(S(=O)(=O)c3ccc(C)c(C)c3)CC2)c2ccccc2n1`, the activation fold is 2.1 (active).

With `CCNC(=S)NNC(=O)Cc1ccccc1`, the activation fold is 1.3 (inactive).

With `COCCCNCC(=O)Nc1sc(C)c(C)c1C(=O)OC`, the activation fold is 2.2 (active).

On to `O=C(CSc1ncn[nH]1)Nc1ccnc2ccccc12`, for which the activation fold was 1.9 (inactive).

As to `c1ccc(CCc2nc(-c3ccncc3)no2)cc1`, the activation fold was 0.9 (inactive).

For the compound `COc1ccc(C2=NOC3(CC(=O)N(c4ccc(C)cc4)C3=O)C2)cc1` (centres undefined), the activation fold was 1.2 (inactive).

As to `O=C(O)c1cnn2c(C(F)(F)F)cc(-c3ccccc3)nc12`, the activation fold was 0.9 (inactive).

The values are drawn from PubChem BioAssay AID696 (Sanford-Burnham Center for Chemical Genomics, 2007).
